Vif inh: inhibitors of HIV Vif. HEK293T cells, Vif self-association by quenched fluorescence, imaging, 24 h. inhibition, % at 7.49 µM. hit rate 0.35% among 340,000. AID 602346; in the data active means inhibition above about 50%, passing the limit was not always enough
esBAF inh: inhibitors of esBAF chromatin remodeling in mouse ES cells | Bmi1-luciferase knock-in reporter, 24 h; 100% = twice the neutral-well signal | reporter increase, % at 12.5 µM | hit rate 2% among 350,000 | AID 602393; in the data active means activation above about 40%;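 further: a rise in the Bmi1 reporter signal indicates esBAF inhibition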
GRIN3A LBD mod: modulators (binders) of human NR3A ligand-binding domain; NR3A LBD differential scanning fluorimetry, Tm shift; 0% = protein alone, 100% = glycine-bound protein; Tm shift relative to glycine control, % at 25 µM; hit rate 2.5% among 340,000; AID 1259313;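 active means melting temperature shift of at least 10% of the positive control shift, at one fixed dose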
NadD block: inhibitors of Staphylococcus aureus NadD. purified NadD enzyme, colorimetric absorbance read-out. inhibition, % at 20 µM. hit rate 0.78% among 360,000; in the data active means inhibition above about 26%
SKN-1 inh: C. elegans SKN-1 inhibition | C. elegans VP596 Pgst-4::GFP/RFP ratio, acrylamide-induced, 24 h | inhibition, % at 21.8 µM | hit rate 0.49% among 360,000;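 active means interference check ratio from 0.5 to 1.5 plus GFP to RFP signal ratio inhibition reaching or exceeding a fixed threshold, cut at about 30% in these data, passing the limit was not always enough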
SMARCA2 act: activators of SMARCA2 function | MG213 cells, MMTV-luciferase reporter, dexamethasone, overnight | AID 652017 | activation, % at 9.1 µM | hit rate 1% among 370,000; in the data active means activation above about 7.8%
A number is an active result. Most compounds without a hit are left out; they make up all but 5.2% or so of the library.

For CN(C)CCCNC(=S)N1CCn2c(nc3ccccc32)C1 the results were Vif inh inactive, esBAF inh inactive, GRIN3A LBD mod inactive, NadD block inactive, SKN-1 inh inactive and SMARCA2 act inactive.
Screening C=CCNc1nc(NCCN2CCOCC2)nc(N2CCOCC2)n1 returned Vif inh inactive, esBAF inh inactive, GRIN3A LBD mod inactive, NadD block inactive, SKN-1 inh 35.0 and SMARCA2 act inactive.
`Clc1cccc(Cl)c1C1=NOC(c2nnc(-c3ccccc3)o2)C1` (stereo not given) gave Vif inh inactive, esBAF inh 50, GRIN3A LBD mod inactive, NadD block inactive, SKN-1 inh inactive and SMARCA2 act inactive.
For COc1ccc(C=NNc2ccc([N+](=O)[O-])cn2)cc1 the results were Vif inh inactive, esBAF inh 52, GRIN3A LBD mod inactive, NadD block inactive, SKN-1 inh inactive and SMARCA2 act inactive.
`Cn1c(SCC(=O)Nc2ccc(F)cc2)nc2c([nH]c3ccccc32)c1=O` gave esBAF inh inactive, GRIN3A LBD mod inactive, NadD block inactive, SKN-1 inh inactive and SMARCA2 act inactive.
For CC(=O)c1ccc(OCc2cc(C(=O)NCC3CCCCO3)no2)cc1 (stereo not given) the results were Vif inh inactive, GRIN3A LBD mod inactive, NadD block inactive, SKN-1 inh inactive and SMARCA2 act inactive.
For COC(=O)c1sccc1N/N=C/c1cccc(OC)c1O the results were Vif inh inactive, esBAF inh inactive, GRIN3A LBD mod inactive, NadD block inactive, SKN-1 inh inactive and SMARCA2 act inactive.
Screening O=C(N=Nc1c(O)n(Cc2ccccc2)c2ccccc12)c1ccc(O)cc1 returned Vif inh inactive, GRIN3A LBD mod inactive, NadD block inactive, SKN-1 inh inactive and SMARCA2 act inactive.
Screening O=C(CNC(=O)/C=C/c1ccco1)N=Nc1c(O)[nH]c2ccccc12 returned Vif inh inactive, esBAF inh inactive, GRIN3A LBD mod inactive, NadD block 33.8, SKN-1 inh inactive and SMARCA2 act inactive.
For O=C(NNC(=O)C1CCN(S(=O)(=O)c2ccc(Cl)cc2)CC1)c1ccc(S(=O)(=O)N2CCCCC2)cc1 the results were Vif inh inactive, GRIN3A LBD mod 22, NadD block inactive, SKN-1 inh inactive and SMARCA2 act inactive.
`CCSc1nc(=S)cc(C)[nH]1` gave Vif inh inactive, esBAF inh inactive, GRIN3A LBD mod 10, NadD block inactive, SKN-1 inh inactive and SMARCA2 act inactive.
Screening COc1ccc(CN(C)C[C@H]2Oc3c(NC(=O)C4CC4)cccc3C(=O)N([C@@H](C)CO)C[C@@H]2C)cc1 returned esBAF inh inactive.
Screening CC(=O)Nc1cccc(NC(=O)c2cccc3cccnc23)c1 returned Vif inh inactive, esBAF inh inactive, GRIN3A LBD mod inactive, NadD block inactive, SKN-1 inh inactive and SMARCA2 act inactive.
O=[N+]([O-])c1ccccc1-c1nc(-c2ccc(Br)o2)no1 was read as Vif inh inactive, GRIN3A LBD mod inactive, NadD block inactive, SKN-1 inh 58 and SMARCA2 act inactive.
For CC(C)Oc1ccc(C(=O)N/N=C/c2ccc(-c3ccc(S(=O)(=O)Nc4ncccn4)cc3)o2)cc1 the results were Vif inh inactive, GRIN3A LBD mod inactive, NadD block 35, SKN-1 inh inactive and SMARCA2 act inactive.
`O=C(Cc1ccccc1)N1CCC(c2ccccc2)C1` (stereo not given) gave Vif inh inactive, esBAF inh 46, GRIN3A LBD mod inactive, NadD block inactive, SKN-1 inh inactive and SMARCA2 act inactive.
Screening CCCCC(=O)Nc1ccc(C(=O)c2ccccc2)cc1 returned Vif inh inactive, esBAF inh 48.6, GRIN3A LBD mod inactive, NadD block inactive, SKN-1 inh inactive and SMARCA2 act inactive.
N=c1oc2ccc3ccccc3c2cc1-c1nc(-c2ccccc2)cs1 was read as Vif inh inactive, esBAF inh inactive, GRIN3A LBD mod inactive, NadD block inactive, SKN-1 inh inactive and SMARCA2 act inactive.
CO[C@H]1CN(C)C(=O)c2ccc(NS(=O)(=O)c3cn(C)cn3)cc2OC[C@@H](C)N(CCC(F)(F)F)C[C@H]1C was read as esBAF inh inactive.
For CCCc1nnc(NS(=O)(=O)c2ccc(OC)cc2)s1 the results were Vif inh inactive, GRIN3A LBD mod 10, NadD block inactive, SKN-1 inh inactive and SMARCA2 act inactive.
`Cc1cc(NC(=O)c2cccnc2)ccc1NC(=O)c1cc2ccccc2o1` gave Vif inh inactive, esBAF inh inactive, GRIN3A LBD mod inactive, NadD block inactive, SKN-1 inh inactive and SMARCA2 act inactive.
`Cc1cccc(NC(=S)NCC23C=CC(O2)C2C(=O)N(c4ccc(Cl)cc4)C(=O)C23)c1` (stereo not given) gave Vif inh inactive, GRIN3A LBD mod 12, NadD block inactive, SKN-1 inh inactive and SMARCA2 act inactive.
`COc1ccc(/C(N)=N/OC(=O)Cc2cccs2)cc1` gave Vif inh inactive, esBAF inh 60, GRIN3A LBD mod 11, NadD block inactive, SKN-1 inh inactive and SMARCA2 act inactive.
Screening O=C(Nc1cc(Cl)cc(Cl)c1)C(c1ccccc1)N1CCCCC1 (stereo not given) returned Vif inh inactive, GRIN3A LBD mod inactive, NadD block inactive, SKN-1 inh inactive and SMARCA2 act inactive.
Cc1ccc(NC(=O)Nc2cc(C(F)(F)F)c[nH]c2=O)cc1 was read as Vif inh inactive, esBAF inh inactive, GRIN3A LBD mod 24, NadD block inactive, SKN-1 inh inactive and SMARCA2 act inactive.
`Cn1c(O)c(N=NC(=O)c2ccccc2O)c2ccccc21` gave Vif inh inactive, esBAF inh inactive, GRIN3A LBD mod inactive, NadD block inactive, SKN-1 inh inactive and SMARCA2 act inactive.
`CCOc1ccc(NC(=O)c2ccco2)cc1` gave Vif inh inactive, esBAF inh inactive, GRIN3A LBD mod inactive, NadD block inactive, SKN-1 inh inactive and SMARCA2 act inactive.
`O=C(C[C@@H]1C[C@@H]2c3cc(NC(=O)Nc4ccccc4)ccc3O[C@@H]2[C@@H](CO)O1)NCc1ccccc1` gave esBAF inh inactive.
For COc1cc(NS(=O)(=O)c2ccc(NC(=S)Nc3ccccc3)cc2)nc(OC)n1 the results were Vif inh inactive, esBAF inh inactive, GRIN3A LBD mod inactive, NadD block inactive, SKN-1 inh inactive and SMARCA2 act inactive.
Screening COC(=O)c1cc(C)ccc1OCc1ccc([N+](=O)[O-])cc1 returned Vif inh 82, esBAF inh inactive, GRIN3A LBD mod inactive, NadD block inactive, SKN-1 inh inactive and SMARCA2 act inactive.
CC(=NNC(=O)c1cc(C)oc1C)c1ccc(Br)s1 was read as Vif inh 52.2, esBAF inh inactive, GRIN3A LBD mod inactive, NadD block inactive, SKN-1 inh inactive and SMARCA2 act inactive.
CCOC(=O)c1c(-c2ccccc2)nnn1-c1nc(OCC)nc(N2CCCCC2)n1 was read as Vif inh inactive, esBAF inh inactive, GRIN3A LBD mod inactive, NadD block inactive, SKN-1 inh inactive and SMARCA2 act inactive.
O=C(CSc1ncn[nH]1)Nc1ccc(Cl)c(Cl)c1 was read as Vif inh inactive, GRIN3A LBD mod inactive, NadD block inactive, SKN-1 inh 44 and SMARCA2 act inactive.
Screening C=C1C(=O)O[C@H]2C[C@]3(C)C([C@@H](OC(=O)/C(C)=C/C)[C@H]12)[C@](C)(O)CC[C@H]3O (stereo not given in full) returned Vif inh inactive, esBAF inh inactive, GRIN3A LBD mod inactive, NadD block inactive, SKN-1 inh inactive and SMARCA2 act inactive.
Screening O=C(CN1CCN(Cc2ccccc2)CC1)c1ccccc1 returned Vif inh inactive, esBAF inh inactive, GRIN3A LBD mod inactive, NadD block inactive, SKN-1 inh inactive and SMARCA2 act inactive.

Source: PubChem (several laboratories)
